Data on 36 compounds can be found in PubChem BioAssay (Tox21).

Unmarked numbers belong to inactive results. Records with an inconclusive call do not appear. Entries that show only a call come without a potency. The source made the active and inactive calls. Unless noted, the call rests on the fitted dose curve.

A short description of one experiment: qHTS assay to identify small molecule agonists of the hypoxia (HIF-1) signaling pathway (AID 1224846; active means well fitted activation curve with a large enough effect in the signal ratio in the repeat runs, not every such curve was filed as active; the % refers to the signal ratio). The settings on record: HRE-bla ME-180 cells, beta-lactamase ratio, 17 h; series mostly up to 76.8 µM. The method in brief:
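HRE-bla ME-180 beta-lactamase reporter cells in medium with 0.5% dialyzed FBS, pre-incubated 5 h then exposed to compounds 17 h at 37C, 5% CO2; reporter induction read with CCF4-AM FRET substrate.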
On the technique in general: In qHTS, concentration-response curves come from the screen itself.
Take `CCN(CC)c1ccc2c(c1)Oc1cc(N(CC)CC)ccc1C21OC(=O)c2ccccc21`: the Potency entry is “inactive”.

`CC/C=C\C/C=C\C/C=C\CCCCCCCC(=O)OC`: the Potency result was “inactive”.

Regarding `O=[N+]([O-])c1ccc(CO)cc1`, the Potency result was “inactive”.

As for `CC(C)(C)c1ccc(OC2CCCCC2O)cc1` (stereo unspecified), the Potency entry was “inactive”.

With `CN[C@H]1CC[C@@H](c2ccc(Cl)c(Cl)c2)c2ccc(S(N)(=O)=O)cc21`, the Potency entry is “inactive”.

Consider `C=CC(C)(C)O`, for which the Potency entry is “inactive”.

Regarding `S=C1NC=NC2N=CNC12` (stereo unspecified), the Potency entry was “inactive”.

As for `CCSCC`, the Potency result was “inactive”.

`Cc1cc(C)c(O)c(C(C)(C)C)c1`: the Potency entry is “inactive”.

For `CC(=O)CC(N)=O`, the Potency result is “inactive”.

Regarding `CC(C)=NNC(N)=S`, the Potency entry is “inactive”.

With `O=C(O)CN(CCCN(CC(=O)O)CC(=O)O)CC(=O)O`, the activation was 1.13% [at 15.8 µM].

With `CCOC=C(C(=O)OCC)C(=O)OCC`, the Potency entry was “inactive”.

As for `Nc1cc([N+](=O)[O-])cc(Cl)c1O`, the Potency result was “inactive”.

Consider `CC1(C)[C@H]2CC[C@]1(C)C(=O)C2`, for which the Potency entry is “inactive”.

Regarding `O[Si](c1ccccc1)(c1ccccc1)c1ccccc1`, the Potency result is “inactive”.

For `CCC(O)CO` (stereo unspecified), the Potency entry was “inactive”.

Take `c1ccc2cc3c4ccccc4c4ccccc4c3cc2c1`: the Potency result was “inactive”.

In the case of `Cc1cccc(C)c1C`, the Potency entry was “inactive”.

Regarding `NC(=O)c1ccccc1Cl`, the Potency entry is “inactive”.

Regarding `C/C=C/C(=O)C1=C(C)C=CCC1(C)C`, the Potency entry was “inactive”.

As for `CCC1(C)C(=O)N(Cl)C(=O)N1Cl` (stereo unspecified), the Potency entry was “inactive”.

As for `CC(C)(C)c1cc(CCC(=O)OCCSCCOC(=O)CCc2cc(C(C)(C)C)c(O)c(C(C)(C)C)c2)cc(C(C)(C)C)c1O`, the Potency entry is “inactive”.

As to `CCCCCCCCCCCCS(=O)(=O)Cl`, the activation is 1.7% [at 15.8 µM].

On to `CCOc1nc(F)cc2nc(S(=O)(=O)Nc3c(Cl)cccc3C(=O)OC)nn12`, for which the Potency entry was “inactive”.

For the compound `CC(C)c1ccc2sc3ccccc3c(=O)c2c1`, the Potency result was “inactive”.

A further experiment can be described thus: qHTS assay to identify small molecule agonists of H2AX - cell viability counter screen (AID 1224847). Further: nearly all actives have a fitted effect of over 30% in size. Further: potency means the concentration at half of the fitted maximal effect.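 On activity change, negative = cytotoxicity: wild-type CHO-K1 cells; top concentration of the series differs between compounds.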 The settings on record: CHO-K1 viability, CellTiter-Glo luminescence, 3 h; series mostly up to 154 µM. In outline:
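Counter-screen for viability: CellTiter-Glo ATP luminescence read after 3 h compound treatment (15-point titration, 0.76% DMSO final) of CHO-K1 cells at 37C, with 30 min room-temperature reagent incubation.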
Regarding `CCN(CC)c1ccc2c(c1)Oc1cc(N(CC)CC)ccc1C21OC(=O)c2ccccc21`, the Potency was 15.6 µM (active).

As for `O=[N+]([O-])c1ccc(CO)cc1`, the Potency result is “inactive”.

Take `O=C1OC(O)C(C(Cl)Cl)=C1Cl` (stereo unspecified): the Potency result was “inactive”.

Turning to `CC(C)(C)c1ccc(OC2CCCCC2O)cc1` (stereo unspecified), the Potency is 71.3 µM (active).

`CN[C@H]1CC[C@@H](c2ccc(Cl)c(Cl)c2)c2ccc(S(N)(=O)=O)cc21`: the Potency was 113 µM (active).

As for `C=CC(C)(C)O`, the Potency result is “inactive”.

Turning to `S=C1NC=NC2N=CNC12` (stereo unspecified), the Potency was 3.19 µM (active).

Take `CCSCC`: the Potency entry is “inactive”.

Turning to `Cc1cc(C)c(O)c(C(C)(C)C)c1`, the Potency is 113 µM (active).

Consider `CC(=O)CC(N)=O`, for which the Potency entry is “inactive”.

In the case of `O=C(O)CN(CCCN(CC(=O)O)CC(=O)O)CC(=O)O`, the activity change, negative = cytotoxicity is 0.112% [at 31.6 µM].

Regarding `COc1cccc(-c2ccc(/C=C\CN3CCCCCC3)cc2Cl)c1`, the Potency is 89.3 µM (active).

In the case of `Nc1cc([N+](=O)[O-])cc(Cl)c1O`, the Potency result was “inactive”.

Take `CC1(C)[C@H]2CC[C@]1(C)C(=O)C2`: the Potency entry was “inactive”.

`c1ccc2cc3c4ccccc4c4ccccc4c3cc2c1`: the Potency is 101 µM (active).

For `Cn1ccnc1`, the Potency result is “inactive”.

As to `Cc1cccc(C)c1C`, the Potency result was “inactive”.

For `NC(=O)c1ccccc1Cl`, the Potency entry was “inactive”.

Consider `C/C=C/C(=O)C1=C(C)C=CCC1(C)C`, for which the Potency result is “inactive”.

Turning to `O=C1C=CC(=O)N1c1cccc(N2C(=O)C=CC2=O)c1`, the Potency is 45 µM (active).

For `CCC1(C)C(=O)N(Cl)C(=O)N1Cl` (stereo unspecified), the Potency result was “inactive”.

A further experiment can be described thus: qHTS assay to identify small molecule antagonists of the estrogen related receptor (ERR) signaling pathway from Tox21 library (AID 1224848; active means well fitted inhibition curve with a large enough effect in the repeat runs; further: nearly all actives have a fitted effect of over 50% in size; further: potency means the concentration at half of the fitted maximal effect). The settings on record: ERR reporter cell line, luciferase antagonist mode, 18 h; series mostly up to 92.4 µM. In outline: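 Reading was by luminescence 30 min after ONE-Glo addition. Before that, ERR cells at 2,000 per well had rested 6 h at 37 C/5% CO2 and then received pin-tooled compounds in DMSO for 18 h at 37 C.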
In the case of `COc1cc(/C=C/C(=O)CC(=O)/C=C/c2ccc(O)c(OC)c2)ccc1O`, the Potency was 13.8 µM (active).

For `CCCCCCCCCCCCCCCCCCNC(=O)OC1CCN(C(=O)OC[C@H](COC(=O)N(Cc2cccc[n+]2CC)C(=O)c2ccccc2OC)OC)CC1`, the Potency is 10.6 µM (active).

`N#Cc1nc(Cl)c(Cl)c(Cl)c1Cl`: the Potency is 9.69 µM (active).

For `CN[C@H]1CC[C@@H](c2ccc(Cl)c(Cl)c2)c2ccc(S(N)(=O)=O)cc21`, the Potency is 61.1 µM (active).

For `S=C1NC=NC2N=CNC12` (stereo unspecified), the Potency is 19.3 µM (active).

Take `Cc1cc(C)c(O)c(C(C)(C)C)c1`: the Potency result was “inactive”.

As to `CCCCCCCCOC(=O)c1cc(O)c(O)c(O)c1`, the Potency is 3.44 µM (active).

Take `CC1(C)[C@H]2CC[C@]1(C)C(=O)C2`: the Potency result was “inactive”.

Regarding `Oc1cccc2c(O)cccc12`, the Potency result is “inactive”.

For `Cn1ccnc1`, the Potency entry is “inactive”.

Consider `NC(=O)c1ccccc1Cl`, for which the Potency result was “inactive”.

Consider `C/C=C/C(=O)C1=C(C)C=CCC1(C)C`, for which the Potency result was “inactive”.

Regarding `O=C1C=CC(=O)N1c1cccc(N2C(=O)C=CC2=O)c1`, the Potency is 68.6 µM (active).

Regarding `CCC1(C)C(=O)N(Cl)C(=O)N1Cl` (stereo unspecified), the Potency result was “inactive”.

Turning to `CC(C)(C)c1cc(CCC(=O)OCCSCCOC(=O)CCc2cc(C(C)(C)C)c(O)c(C(C)(C)C)c2)cc(C(C)(C)C)c1O`, the Potency entry was “inactive”.

For the compound `COc1cc([C@@H]2c3cc4c(cc3[C@@H](O[C@@H]3O[C@@H]5CO[C@@H](C)O[C@H]5[C@H](O)[C@H]3O)[C@H]3COC(=O)[C@H]23)OCO4)cc(OC)c1O`, the Potency was 3.81 µM (active).

A further experiment is described as follows: qHTS assay to identify small molecule agonists of the estrogen related receptor (ERR) signaling pathway from Tox21 library (AID 1224849). Further: nearly all actives have a fitted effect of over 15% in size. The settings on record: ERR reporter cell line, ONE-Glo luciferase, 18 h; at 92.4 µM (top of the series) unless noted. In outline: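 ERR reporter cells (NTP line) pre-incubated 6 hours at 37 C, then exposed to compounds for 18 hours at 37 C. ONE-Glo luciferase luminescence was read after 30 minutes at room temperature.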
Consider `COc1cc(/C=C/C(=O)CC(=O)/C=C/c2ccc(O)c(OC)c2)ccc1O`, for which the activity change, positive = activation is -73.6%.

Turning to `CCCCCCCCCCCCCCCCCCNC(=O)OC1CCN(C(=O)OC[C@H](COC(=O)N(Cc2cccc[n+]2CC)C(=O)c2ccccc2OC)OC)CC1`, the activity change, positive = activation is -55.2% [at 42.5 µM].

As to `N#Cc1nc(Cl)c(Cl)c(Cl)c1Cl`, the activity change, positive = activation is -76.2%.

Turning to `CN[C@H]1CC[C@@H](c2ccc(Cl)c(Cl)c2)c2ccc(S(N)(=O)=O)cc21`, the activity change, positive = activation is -79%.

As to `S=C1NC=NC2N=CNC12` (stereo unspecified), the activity change, positive = activation was -55.5%.

Turning to `Cc1cc(C)c(O)c(C(C)(C)C)c1`, the activity change, positive = activation is 1.52%.

For the compound `CCCCCCCCOC(=O)c1cc(O)c(O)c(O)c1`, the activity change, positive = activation is -45.2%.

With `COc1cccc(-c2ccc(/C=C\CN3CCCCCC3)cc2Cl)c1`, the activity change, positive = activation is -20.2%.

Take `CC1(C)[C@H]2CC[C@]1(C)C(=O)C2`: the activity change, positive = activation is 6.28%.

As for `O[Si](c1ccccc1)(c1ccccc1)c1ccccc1`, the activity change, positive = activation is -39.7%.

On to `Oc1cccc2c(O)cccc12`, for which the activity change, positive = activation is -6.39%.

For the compound `Cn1ccnc1`, the activity change, positive = activation is 1.09%.

Regarding `NC(=O)c1ccccc1Cl`, the activity change, positive = activation is 3.13%.

Consider `C/C=C/C(=O)C1=C(C)C=CCC1(C)C`, for which the activity change, positive = activation was -1.28%.

`O=C1C=CC(=O)N1c1cccc(N2C(=O)C=CC2=O)c1`: the activity change, positive = activation is -72.9%.

As for `CCC1(C)C(=O)N(Cl)C(=O)N1Cl` (stereo unspecified), the activity change, positive = activation is -3.41%.

Consider `CC(C)(C)c1cc(CCC(=O)OCCSCCOC(=O)CCc2cc(C(C)(C)C)c(O)c(C(C)(C)C)c2)cc(C(C)(C)C)c1O`, for which the activity change, positive = activation is -3.83% [at 42.5 µM].

As for `COc1cc([C@@H]2c3cc4c(cc3[C@@H](O[C@@H]3O[C@@H]5CO[C@@H](C)O[C@H]5[C@H](O)[C@H]3O)[C@H]3COC(=O)[C@H]23)OCO4)cc(OC)c1O`, the activity change, positive = activation is -61.8%.
